Measured values published in PubChem BioAssay (NCATS).
Records with an inconclusive call do not appear. Activity calls are given as the source filed them. Calls follow the shape of the dose curve; as a rule, active = well fitted curve in the direction sought with a large enough effect; inconclusive = small, poorly fitted or top-dose-only effect, or another doubt; inactive = no such curve, though single readings can be large; an effect the other way counts as inactive or inconclusive.

Assays:
[1] = Quantitative High-Throughput drug screen in 47 multiple myeloma cell lines against the NCATS MIPE library collection: INA6_PLB cell viability assay (AID 1918965; also: nearly all actives have a fitted effect of over 55% in size)
How it was run: (§1)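 Steps: seed 500 cells per well; pin-transfer MIPE 4.0 library; incubate 48 h at 37C, 5% CO2, humidified; add CellTiter-Glo, 5 min room temperature; read luminescence.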

[2] = Quantitative High-Throughput drug screen in 47 multiple myeloma cell lines against the NCATS MIPE library collection: JJN3_DSMZ cell viability assay (AID 1918966; also: nearly all actives have a fitted effect of over 50% in size)
How it was run: (§2)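 qHTS of the MIPE 4.0 collection: 500 myeloma cells/well, 48 h drug exposure at 37C in 5% CO2, then CellTiter-Glo for 5 min at room temperature before luminescence reading.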

[3] = Quantitative High-Throughput drug screen in 47 multiple myeloma cell lines against the NCATS MIPE library collection: Karpas25_ECACC cell viability assay (AID 1918968; also: nearly all actives have a fitted effect of over 35% in size)
How it was run: as §2

[4] = Quantitative High-Throughput drug screen in 47 multiple myeloma cell lines against the NCATS MIPE library collection: KMS12BM_JCRB cell viability assay (AID 1918971); also: nearly all actives have a fitted effect of over 35% in size
How it was run: (§3)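 Inhibition of cell viability is measured here. Each line was plated at 500 cells per well, treated with MIPE 4.0 drugs, kept 48 hours at 37C, then assayed for ATP content by CellTiter-Glo luminescence.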

[5] = Quantitative High-Throughput drug screen in 47 multiple myeloma cell lines against the NCATS MIPE library collection: KMS26_JCRB cell viability assay (AID 1918975); also: nearly all actives have a fitted effect of over 45% in size
How it was run: as §3

[6] = Quantitative High-Throughput drug screen in 47 multiple myeloma cell lines against the NCATS MIPE library collection: MM1R_ATCC cell viability assay (AID 1918981); also: nearly all actives have a fitted effect of over 35% in size
How it was run: (§4)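 Inhibition of viability over 48 h was scored by ATP content (CellTiter-Glo) in 500-cell wells. Zero and full viability were defined by media-only and DMSO-only wells.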

[7] = Quantitative High-Throughput drug screen in 47 multiple myeloma cell lines against the NCATS MIPE library collection: KMS28PE_JCRB cell viability assay (AID 1918983); also: nearly all actives have a fitted effect of over 35% in size
How it was run: as §4

[8] = Quantitative High-Throughput drug screen in 47 multiple myeloma cell lines against the NCATS MIPE library collection: KMS34_JCRB cell viability assay (AID 1918985); also: nearly all actives have a fitted effect of over 40% in size
How it was run: as §4

[9] = Quantitative High-Throughput drug screen in 47 multiple myeloma cell lines against the NCATS MIPE library collection: KMS27_JCRB cell viability assay (AID 1918970); conditions: KMS27 myeloma cells, CellTiter-Glo ATP viability, 48 h; viability (% of DMSO): at 45.8 µM (top of the series); also: nearly all actives have a fitted effect of over 30% in size
How it was run: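 Viability inhibition screen, 48 h compound exposure, luminescent ATP read-out.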

[10] = Quantitative High-Throughput drug screen in 47 multiple myeloma cell lines against the NCATS MIPE library collection: KMS12PE_JCRB cell viability assay (AID 1918972); also: nearly all actives have a fitted effect of over 30% in size
How it was run: as §1

[11] = Quantitative High-Throughput drug screen in 47 multiple myeloma cell lines against the NCATS MIPE library collection: KMS21BM_JCRB cell viability assay (AID 1918974); conditions: ATP luminescence, 48 h; viability: at 45.8 µM (top of the series)
How it was run: as §2

[12] = Quantitative High-Throughput drug screen in 47 multiple myeloma cell lines against the NCATS MIPE library collection: MMM1_PLB cell viability assay (AID 1918976); also: nearly all actives have a fitted effect of over 35% in size
How it was run: as §4

[13] = Quantitative High-Throughput drug screen in 47 multiple myeloma cell lines against the NCATS MIPE library collection: MM1S_ATCC cell viability assay (AID 1918980); also: nearly all actives have a fitted effect of over 45% in size
How it was run: as §4

[14] = Quantitative High-Throughput drug screen in 47 multiple myeloma cell lines against the NCATS MIPE library collection: LP1_DSMZ cell viability assay (AID 1918982); also: nearly all actives have a fitted effect of over 35% in size
How it was run: as §4

[15] = Quantitative High-Throughput drug screen in 47 multiple myeloma cell lines against the NCATS MIPE library collection: L363_DSMZ cell viability assay (AID 1918984); also: nearly all actives have a fitted effect of over 40% in size
How it was run: as §4

[16] = Quantitative High-Throughput drug screen in 47 multiple myeloma cell lines against the NCATS MIPE library collection: H1112_PLB cell viability assay (AID 1918967; also: nearly all actives have a fitted effect of over 30% in size)
How it was run: as §2

[17] = Quantitative High-Throughput drug screen in 47 multiple myeloma cell lines against the NCATS MIPE library collection: KMS20_JCRB cell viability assay (AID 1918973); also: nearly all actives have a fitted effect of over 45% in size
How it was run: as §2

[18] = Quantitative High-Throughput drug screen in 47 multiple myeloma cell lines against the NCATS MIPE library collection: MOLP8_DSMZ cell viability assay (AID 1918977); also: nearly all actives have a fitted effect of over 45% in size
How it was run: as §4

[19] = Quantitative High-Throughput drug screen in 47 multiple myeloma cell lines against the NCATS MIPE library collection: NCIH929_DSMZ cell viability assay (AID 1918978); also: nearly all actives have a fitted effect of over 35% in size
How it was run: as §4

[20] = Quantitative High-Throughput drug screen in 47 multiple myeloma cell lines against the NCATS MIPE library collection: OCIMY1_PLB cell viability assay (AID 1918979); also: nearly all actives have a fitted effect of over 35% in size
How it was run: as §4
Potency is read from the fitted curve at half-maximal effect.

Row | SMILES | Potency [1] | Potency [2] | Potency [3] | Potency [4] | Potency [5] | Potency [6] | Potency [7] | Potency [8] | Potency [9] | Potency [10] | Potency [11] | Potency [12] | Potency [13] | Potency [14] | Potency [15] | Potency [16] | Potency [17] | Potency [18] | Potency [19] | Potency [20]
1 | Cc1coc2c1C(=O)C(=O)c1c-2ccc2c(C)cccc12 | 13.2 µM (active) | 18.7 µM (active) | 2.96 µM (active) | 13.2 µM (active) | 6.62 µM (active) | 20.9 µM (active) | 8.33 µM (active) | 0.166 µM (active) | – | – | – | – | – | – | – | – | – | – | – | –
2 | CC(C)c1cnn2c(NCc3ccccc3)cc(NCCCCCCN)nc12 | 26.4 µM (active) | 23.5 µM (active) | – | 26.4 µM (active) | 14.8 µM (active) | 20.9 µM (active) | 14.8 µM (active) | – | 18.7 µM (active) | 18.7 µM (active) | 23.5 µM (active) | 18.7 µM (active) | 3.32 µM (active) | 18.7 µM (active) | 14.8 µM (active) | – | – | – | – | –
3 | CC(Cc1ccc(O)c(O)c1)(NN)C(=O)O (stereo unspecified) | inactive | 23.5 µM (active) | – | 26.4 µM (active) | – | – | – | – | inactive | inactive | – | 11.8 µM (active) | – | – | inactive | inactive | – | – | – | –
4 | CC(C)(O)Cn1c(NC(=O)c2ccc(-c3cn[nH]c3)s2)nc2cc(CN3CCOCC3)ccc21 | 0.833 µM (active) | 1.32 µM (active) | – | 2.35 µM (active) | 2.09 µM (active) | 1.66 µM (active) | 1.48 µM (active) | 1.32 µM (active) | 0.372 µM (active) | 0.469 µM (active) | – | – | 1.66 µM (active) | 1.87 µM (active) | 0.662 µM (active) | 2.64 µM (active) | 2.96 µM (active) | 1.18 µM (active) | 1.66 µM (active) | 1.48 µM (active)
5 | COc1ccc(Nc2cc(-c3cnc(N)nc3)nc(N3CCOCC3)n2)cn1 | 4.18 µM (active) | 4.69 µM (active) | – | 2.96 µM (active) | 4.18 µM (active) | 1.66 µM (active) | 0.833 µM (active) | – | 0.372 µM (active) | 2.09 µM (active) | – | 1.87 µM (active) | 4.69 µM (active) | – | 0.526 µM (active) | – | 4.18 µM (active) | 0.833 µM (active) | 0.264 µM (active) | –
6 | OC[C@@H](O)[C@@H](O)[C@H](O)[C@@H](O)CO | inactive | inactive | inactive | inactive | inactive | inactive | – | – | inactive | inactive | – | – | – | – | – | – | – | inactive | – | inactive
7 | NS(=O)(=O)OC[C@@H]1C[C@@H](n2ccc3c(N[C@H]4CCc5ccccc54)ncnc32)C[C@H]1O | 0.118 µM (active) | 1.32 µM (active) | 0.833 µM (active) | 6.62 µM (active) | 2.64 µM (active) | – | 0.935 µM (active) | – | – | – | – | – | 2.64 µM (active) | 0.662 µM (active) | – | – | – | – | 0.833 µM (active) | –
8 | Cn1cc(CNCC2CCN(c3ncc(C(=O)NO)cn3)CC2)c2ccccc21 | 0.001 µM (active) | 0.0296 µM (active) | – | 0.0235 µM (active) | 0.0166 µM (active) | 0.0148 µM (active) | 0.0296 µM (active) | 0.0187 µM (active) | 0.0166 µM (active) | 0.0372 µM (active) | – | 0.0418 µM (active) | 0.0166 µM (active) | 0.0418 µM (active) | 0.0264 µM (active) | 0.0332 µM (active) | 0.0296 µM (active) | – | 0.0209 µM (active) | 0.105 µM (active)
9 | FC(F)(F)c1ccc(Nc2nc3ccc(Oc4ccnc(-c5ncc(C(F)(F)F)[nH]5)c4)cc3[nH]2)cc1 | 18.7 µM (active) | 20.9 µM (active) | 20.9 µM (active) | 18.7 µM (active) | – | – | – | – | – | 14.8 µM (active) | – | – | 20.9 µM (active) | – | 18.7 µM (active) | – | – | – | – | –
10 | NC(=NCCCCCCN=C(N)N=C(N)Nc1ccc(Cl)cc1)N=C(N)Nc1ccc(Cl)cc1 | 1.66 µM (active) | 3.32 µM (active) | – | 9.35 µM (active) | 16.6 µM (active) | 7.43 µM (active) | 16.6 µM (active) | 11.8 µM (active) | 16.6 µM (active) | 16.6 µM (active) | 7.43 µM (active) | 20.9 µM (active) | 2.09 µM (active) | – | 8.33 µM (active) | 2.64 µM (active) | 3.32 µM (active) | 8.33 µM (active) | 3.32 µM (active) | 11.8 µM (active)
11 | CCOc1cc2ncc(C#N)c(Nc3ccc(OCc4ccccn4)c(Cl)c3)c2cc1NC(=O)C=CCN(C)C | 0.264 µM (active) | 5.9 µM (active) | 0.662 µM (active) | 5.26 µM (active) | 18.7 µM (active) | 11.8 µM (active) | 13.2 µM (active) | – | 0.264 µM (active) | 0.264 µM (active) | – | – | 0.526 µM (active) | – | 0.469 µM (active) | – | 0.935 µM (active) | – | 0.833 µM (active) | –
12 | N=c1ccn2c(n1)O[C@H]1[C@@H](O)[C@@H](CO)O[C@H]12 | 4.18 µM (active) | inactive | – | 0.059 µM (active) | inactive | – | inactive | – | 5.9 µM (active) | 11.8 µM (active) | 2.96 µM (active) | – | 2.64 µM (active) | inactive | – | – | – | – | 16.6 µM (active) | inactive
